The record followed here is PubChem BioAssay (EPA / NIEHS).

In assay [1] the target is Voltage-gated inwardly rectifying potassium channel KCNH2 (Homo sapiens) (UniProt Q12809). Put plainly: NVS_IC_hKhERGCh: NovaScreen (NVS) Ion Channel Assay for human Potassium Channel ERG (KhERGCh) (AID 2283333). Put shortly:
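Cell-free radioligand competition binding on hERG protein extracted from CHO cells, read by filter-based scintillation counting 0.75 h after dosing. Primary screen at 25 uM in duplicate, actives followed in concentration series. Signal loss fitted versus DMSO.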

Assay [2] deals with rat Peripheral-type Benzodiazepine Receptor (PBR), Tspo (gene 24230) (UniProt P16257). Put plainly: NVS_MP_rPBR: NovaScreen (NVS) Membrane Protein Assay for rat Peripheral-type Benzodiazepine Receptor (PBR) (AID 2283335). Put shortly: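 Radioligand displacement, rat kidney membrane prep, 1 h exposure, filter-based scintillation read; DMSO baseline, loss-of-signal scored. Primary screen at 25 uM in duplicate, actives followed up in concentration series.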
rat Peripheral-type Benzodiazepine Receptor (PBR), Tspo (gene 24230), sequence (P16257 whole entry, looked up): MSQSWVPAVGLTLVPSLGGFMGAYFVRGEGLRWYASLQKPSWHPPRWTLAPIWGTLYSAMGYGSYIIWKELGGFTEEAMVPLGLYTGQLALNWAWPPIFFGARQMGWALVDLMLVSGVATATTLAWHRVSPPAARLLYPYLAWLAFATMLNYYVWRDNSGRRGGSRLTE

Assay [3] in a line: NVS_IC_rCaBTZCHL: NovaScreen (NVS) Ion Channel Assay for Calcium Channel, Type L, Benzothiazepine Site (CaBTZCHL) (AID 2283337). Put shortly:
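Competitive displacement of a site-specific radioligand from rat cortex membranes, measured as signal loss against DMSO baseline by filter radiodetection after 1.5 h. Single-point 25 uM primary screen.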

Assay [4] addresses rat Gamma-Aminobutyric Acid Type A Receptor BDZ, alpha 6 site (GABARa6), Gabra6 (gene 29708) (UniProt P30191). The assay is described as follows: NVS_LGIC_rGABARa6: NovaScreen (NVS) Ligand-Gated Ion Channel Assay for rat Gamma-Aminobutyric Acid Type A Receptor BDZ, alpha 6 site (GABARa6) (AID 2283339). Put shortly: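 Rat cerebellar membranes; radioligand binding, filtration and scintillation counting, read 1 h after dosing. Single-concentration duplicate screen at 25 uM, then concentration-response up to 50 uM for actives; loss of signal fitted versus DMSO baseline.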

Assay [5] concerns guinea pig Histamine Receptor (H2), gene 100729734. The assay is described as follows: NVS_GPCR_gH2: NovaScreen (NVS) G Protein-Coupled Receptor Assay for guinea pig Histamine Receptor (H2) (AID 2283342). Put shortly: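 Radioligand displacement on guinea pig striatal membranes, 1 h after dosing, filter-based scintillation counting; loss of signal versus DMSO. Single-point screen at 25 uM in duplicate, then concentration-response up to 50 uM.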

Another assay relates to NCBI gene 100848466. Put plainly: NVS_NR_bPR: NovaScreen (NVS) Nuclear Receptor Binding Assay for bovine Progextron Receptor (PR) (AID 2283343).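 As to AC50: actives lower bound radioligand signal below DMSO meaning displacement of the label.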 Put shortly:
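Bovine uterine membrane preparation; radioligand displacement read by scintillation counting 18 h after dosing. Primary screen single concentration, 25 uM, in duplicate; actives followed up in concentration series. Signal loss versus DMSO baseline.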

Assay [6] addresses chimpanzee Androgen Receptor (AR), AR (gene 747460) (UniProt O97775). Put plainly: NVS_NR_cAR: NovaScreen (NVS) Nuclear Receptor Binding Assay for chimpanzee Androgen Receptor (AR) (AID 2283346).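 Also: radioligand displacement from AR measured by scintillation counting in a cell-free assay; a loss of bound radioligand signal versus DMSO counts as binding.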 Put shortly:
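Radioligand binding to chimpanzee AR expressed in Sf9/Sf21 cells, cell-free, measured 72 h after dosing by lysate-based scintillation counting. Loss of signal vs DMSO; initial duplicate screen at 25 uM, actives retested in concentration series.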

Assay [7] concerns the target Androgen Receptor/SRC-1 Co-activator, AR (gene 367) (UniProt P10275). The assay is described as follows: OT_AR_ARSRC1_0960: Odyssey Thera (OT) 16-hour HEK293T Protein-Complementation Assay for Androgen Receptor/SRC-1 Co-activator (AID 2283353).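 Also: actives raise the signal above DMSO so potency reflects increased AR and SRC-1 complex.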 Put shortly:
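Interaction of AR with SRC-1 was followed by YFP fragment complementation in HEK293T cells after 16 h of dosing. Gain of nuclear-over-cytoplasmic 488 nm fluorescence against DMSO controls defined activity.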

Assay [8] has the same target. The assay is described as follows: OT_AR_ARSRC1_0480: Odyssey Thera (OT) 8-hour HEK293T Protein-Complementation Assay for Androgen Receptor/SRC-1 Co-activator (AID 2283354).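 Also: hits raise the complementation signal above DMSO so AC50 marks enhancers.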 In outline:
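HEK293T cells stably expressing AR and SRC-1 fused to Venus YFP fragments, imaged 8 h after dosing. Complementation fluorescence scored as nuclear/cytoplasmic ratio at 488 nm in at least 400 cells per image; gain fitted versus DMSO.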

The target of assay [9] is Bile acid receptor (Homo sapiens) (UniProt Q96RI1). The assay is described as follows: NVS_NR_hFXR_Antagonist: NovaScreen (NVS) Nuclear Receptor Binding Assay for human Farnesoid X Receptor Antagonism (FXR) (AID 2283350). Put shortly:
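Cell-free TR-FRET ligand-binding read-out on human FXR (NR1H4) in antagonist mode, measured 1 h after dosing. Primary screen in duplicate at 25 uM, actives retested in concentration series; signal loss scored versus DMSO.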

Assay [10] concerns the target Estrogen receptor (Homo sapiens) (UniProt P03372). The assay is described as follows: OT_ER_ERaERa_1440: Odyssey Thera (OT) 24-hour HEK293T Protein-Complementation Assay for Estrogen Receptor-alpha/-alpha Homodimer (AID 2283349).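 Also: hits raise fluorescence above DMSO for agonists and antagonists alike.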 In outline: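 HEK293T cells stably expressing the human ER alpha ligand-binding domain (aa 310-547) as a homodimer PCA were dosed for 24 hours. Fluorescence intensity was read by laser scanning cytometry, and gain of signal was fitted relative to DMSO vehicle.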

The target is the same in assay [11]. Put plainly: OT_ER_ERaERa_0480: Odyssey Thera (OT) 8-hour HEK293T Protein-Complementation Assay for Estrogen Receptor-alpha/-alpha Homodimer (AID 2283351).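 Also: rise in fluorescence from reassembled reporter fragments on ERα LBD homodimer in nucleus or whole cell.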 Put shortly: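 Binding reporter in which dimerisation of ERα LBD (aa 310-547) fusions reconstitutes a fluorescent reporter in HEK293T cells. Compounds incubated 8 h; mean fluorescence intensity increase versus DMSO scored.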

The target in assay [12] is Estrogen receptor (Homo sapiens) + Estrogen receptor beta (Homo sapiens) (UniProt P03372+Q92731). The assay is described as follows: OT_ER_ERaERb_0480: Odyssey Thera (OT) 8-hour HEK293T Protein-Complementation Assay for Estrogen Receptor-alpha/-beta Heterodimer (AID 2283352). Put shortly: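 Fluorescence intensity readout from a protein-fragment complementation reporter in HEK293T; ER-alpha/ER-beta LBD heterodimer. Dosing 8 h. Gain-of-signal fit relative to DMSO negative control; laser scanning cytometry of whole-well cell population.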
Estrogen receptor (Homo sapiens) + Estrogen receptor beta (Homo sapiens), sequence (P03372 whole entry, looked up, the tested form may be a part): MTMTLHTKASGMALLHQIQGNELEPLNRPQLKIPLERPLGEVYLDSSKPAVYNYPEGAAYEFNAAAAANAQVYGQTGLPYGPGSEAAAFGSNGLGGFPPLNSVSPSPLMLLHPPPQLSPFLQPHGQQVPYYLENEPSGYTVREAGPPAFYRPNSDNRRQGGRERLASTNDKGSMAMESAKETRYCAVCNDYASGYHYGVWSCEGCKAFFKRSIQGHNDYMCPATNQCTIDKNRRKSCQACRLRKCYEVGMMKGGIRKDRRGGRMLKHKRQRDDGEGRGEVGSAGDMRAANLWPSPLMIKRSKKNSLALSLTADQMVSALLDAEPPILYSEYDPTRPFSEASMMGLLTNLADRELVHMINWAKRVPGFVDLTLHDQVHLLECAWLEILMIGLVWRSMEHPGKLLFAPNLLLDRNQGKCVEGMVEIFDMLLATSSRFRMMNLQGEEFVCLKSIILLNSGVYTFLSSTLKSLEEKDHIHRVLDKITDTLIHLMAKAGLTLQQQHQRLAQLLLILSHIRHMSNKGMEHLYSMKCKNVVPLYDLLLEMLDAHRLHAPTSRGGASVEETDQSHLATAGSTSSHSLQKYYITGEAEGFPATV
Estrogen receptor (Homo sapiens) + Estrogen receptor beta (Homo sapiens), sequence (Q92731 whole entry, looked up, the tested form may be a part): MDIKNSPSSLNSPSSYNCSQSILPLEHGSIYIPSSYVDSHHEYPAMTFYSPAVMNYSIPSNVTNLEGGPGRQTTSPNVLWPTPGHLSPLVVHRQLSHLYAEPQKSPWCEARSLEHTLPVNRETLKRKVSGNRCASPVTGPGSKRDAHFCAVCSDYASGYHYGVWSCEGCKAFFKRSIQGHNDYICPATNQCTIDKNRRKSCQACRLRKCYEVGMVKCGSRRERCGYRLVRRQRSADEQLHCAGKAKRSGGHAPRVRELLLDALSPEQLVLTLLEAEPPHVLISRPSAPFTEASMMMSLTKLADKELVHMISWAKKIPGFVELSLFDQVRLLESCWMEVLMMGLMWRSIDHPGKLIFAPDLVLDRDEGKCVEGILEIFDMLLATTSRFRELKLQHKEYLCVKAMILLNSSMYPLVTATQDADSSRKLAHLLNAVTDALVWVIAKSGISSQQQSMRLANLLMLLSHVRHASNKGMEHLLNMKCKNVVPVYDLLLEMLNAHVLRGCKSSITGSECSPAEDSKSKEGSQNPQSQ

Assay [13] concerns the target Estrogen receptor (Homo sapiens) (UniProt P03372). The assay is described as follows: NVS_NR_hER: NovaScreen (NVS) Nuclear Receptor Binding Assay for human Estrogen Receptor (ER) (AID 2283348). Put shortly:
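Radioligand competitive displacement binding to estrogen receptor from MCF7 extract, cell-free; 18 h after dosing, scintillation read-out. Primary screen in duplicate at 25 uM; actives followed up in concentration series; loss of signal vs DMSO.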

The target of assay [14] is Bile acid receptor (Homo sapiens) (UniProt Q96RI1). The assay is described as follows: NVS_NR_hFXR_Agonist: NovaScreen (NVS) Nuclear Receptor Binding Assay for human Farnesoid X Receptor Agonism (FXR) (AID 2283347). Put shortly:
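Cell-free TR-FRET binding assay with extracted human FXR protein, agonist format, read 1 h after dosing. Primary screen at 25 uM single concentration in duplicate, actives retested in concentration series; gain of signal versus DMSO.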

Results filed as inconclusive are left out. The source made the active and inactive calls. The calls were made as follows: active = hit-call score of the fitted dose curve at least 0.9, where 1 is the maximum; inconclusive = response in the unintended direction; inactive = score below 0.9.

Bile acid receptor (Homo sapiens), sequence (Q96RI1 whole entry, looked up): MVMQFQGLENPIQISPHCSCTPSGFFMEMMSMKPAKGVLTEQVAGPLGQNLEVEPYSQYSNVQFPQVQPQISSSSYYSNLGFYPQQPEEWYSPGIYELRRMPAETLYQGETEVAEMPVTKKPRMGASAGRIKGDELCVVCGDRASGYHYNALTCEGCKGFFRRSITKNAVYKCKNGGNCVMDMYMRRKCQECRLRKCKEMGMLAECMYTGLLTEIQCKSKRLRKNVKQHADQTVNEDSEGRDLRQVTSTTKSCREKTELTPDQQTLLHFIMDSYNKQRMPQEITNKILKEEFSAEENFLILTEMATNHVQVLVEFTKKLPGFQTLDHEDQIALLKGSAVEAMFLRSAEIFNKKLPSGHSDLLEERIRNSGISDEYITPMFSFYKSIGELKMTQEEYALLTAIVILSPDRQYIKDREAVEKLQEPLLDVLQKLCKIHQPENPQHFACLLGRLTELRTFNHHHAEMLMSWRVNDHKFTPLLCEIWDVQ
Estrogen receptor (Homo sapiens), sequence (P03372 whole entry, looked up, the tested form may be a part): as the sequence (P03372 whole entry, looked up, the tested form may be a part) above
Androgen Receptor/SRC-1 Co-activator, AR (gene 367), sequence (P10275 whole entry, looked up, the tested form may be a part): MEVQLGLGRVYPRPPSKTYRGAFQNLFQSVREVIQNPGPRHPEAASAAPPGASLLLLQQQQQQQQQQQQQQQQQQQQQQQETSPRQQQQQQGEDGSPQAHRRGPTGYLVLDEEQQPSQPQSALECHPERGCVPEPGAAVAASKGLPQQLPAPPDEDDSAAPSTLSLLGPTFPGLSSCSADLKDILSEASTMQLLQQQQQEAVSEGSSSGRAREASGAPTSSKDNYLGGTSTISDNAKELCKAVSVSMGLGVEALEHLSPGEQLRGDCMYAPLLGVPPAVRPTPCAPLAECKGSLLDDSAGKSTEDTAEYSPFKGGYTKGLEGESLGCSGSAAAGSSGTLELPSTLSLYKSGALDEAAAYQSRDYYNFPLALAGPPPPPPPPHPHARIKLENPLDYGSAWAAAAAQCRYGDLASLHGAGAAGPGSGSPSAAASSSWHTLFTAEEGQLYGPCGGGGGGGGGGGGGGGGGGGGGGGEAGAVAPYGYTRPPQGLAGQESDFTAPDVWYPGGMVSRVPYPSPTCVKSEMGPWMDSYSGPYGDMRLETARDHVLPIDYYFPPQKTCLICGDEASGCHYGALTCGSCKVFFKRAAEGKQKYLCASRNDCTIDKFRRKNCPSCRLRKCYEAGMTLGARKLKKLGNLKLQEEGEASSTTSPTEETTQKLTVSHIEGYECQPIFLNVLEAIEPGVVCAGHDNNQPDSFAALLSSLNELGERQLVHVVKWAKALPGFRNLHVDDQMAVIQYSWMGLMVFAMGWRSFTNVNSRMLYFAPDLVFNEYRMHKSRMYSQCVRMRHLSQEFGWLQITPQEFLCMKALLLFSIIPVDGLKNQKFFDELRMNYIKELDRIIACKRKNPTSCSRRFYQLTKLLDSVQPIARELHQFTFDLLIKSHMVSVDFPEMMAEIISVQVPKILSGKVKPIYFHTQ
chimpanzee Androgen Receptor (AR), AR (gene 747460), sequence (O97775 whole entry, looked up): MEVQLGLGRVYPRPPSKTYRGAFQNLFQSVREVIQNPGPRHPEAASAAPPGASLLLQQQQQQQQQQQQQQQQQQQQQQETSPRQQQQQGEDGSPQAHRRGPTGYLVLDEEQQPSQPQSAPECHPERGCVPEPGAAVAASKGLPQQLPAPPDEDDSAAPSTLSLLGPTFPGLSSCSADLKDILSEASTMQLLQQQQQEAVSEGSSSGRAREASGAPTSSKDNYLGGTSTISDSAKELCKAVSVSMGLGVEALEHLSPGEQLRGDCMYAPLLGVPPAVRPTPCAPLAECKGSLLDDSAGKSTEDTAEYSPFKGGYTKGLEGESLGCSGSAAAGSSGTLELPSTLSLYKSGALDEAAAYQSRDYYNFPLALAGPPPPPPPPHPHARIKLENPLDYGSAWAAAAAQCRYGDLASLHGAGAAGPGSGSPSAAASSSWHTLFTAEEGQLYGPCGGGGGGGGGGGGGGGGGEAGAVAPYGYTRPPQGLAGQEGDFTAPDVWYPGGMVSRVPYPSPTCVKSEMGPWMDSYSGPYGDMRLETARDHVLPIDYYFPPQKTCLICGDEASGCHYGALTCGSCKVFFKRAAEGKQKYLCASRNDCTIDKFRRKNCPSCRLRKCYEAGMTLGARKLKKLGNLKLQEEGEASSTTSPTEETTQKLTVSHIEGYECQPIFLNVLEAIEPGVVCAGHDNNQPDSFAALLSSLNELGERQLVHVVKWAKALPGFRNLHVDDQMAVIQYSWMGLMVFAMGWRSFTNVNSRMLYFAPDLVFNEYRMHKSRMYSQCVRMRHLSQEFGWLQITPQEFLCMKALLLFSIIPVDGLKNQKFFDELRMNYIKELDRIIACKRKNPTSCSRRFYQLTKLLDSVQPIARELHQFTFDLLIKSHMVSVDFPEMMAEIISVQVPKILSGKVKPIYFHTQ
Voltage-gated inwardly rectifying potassium channel KCNH2 (Homo sapiens), sequence (Q12809 whole entry, looked up): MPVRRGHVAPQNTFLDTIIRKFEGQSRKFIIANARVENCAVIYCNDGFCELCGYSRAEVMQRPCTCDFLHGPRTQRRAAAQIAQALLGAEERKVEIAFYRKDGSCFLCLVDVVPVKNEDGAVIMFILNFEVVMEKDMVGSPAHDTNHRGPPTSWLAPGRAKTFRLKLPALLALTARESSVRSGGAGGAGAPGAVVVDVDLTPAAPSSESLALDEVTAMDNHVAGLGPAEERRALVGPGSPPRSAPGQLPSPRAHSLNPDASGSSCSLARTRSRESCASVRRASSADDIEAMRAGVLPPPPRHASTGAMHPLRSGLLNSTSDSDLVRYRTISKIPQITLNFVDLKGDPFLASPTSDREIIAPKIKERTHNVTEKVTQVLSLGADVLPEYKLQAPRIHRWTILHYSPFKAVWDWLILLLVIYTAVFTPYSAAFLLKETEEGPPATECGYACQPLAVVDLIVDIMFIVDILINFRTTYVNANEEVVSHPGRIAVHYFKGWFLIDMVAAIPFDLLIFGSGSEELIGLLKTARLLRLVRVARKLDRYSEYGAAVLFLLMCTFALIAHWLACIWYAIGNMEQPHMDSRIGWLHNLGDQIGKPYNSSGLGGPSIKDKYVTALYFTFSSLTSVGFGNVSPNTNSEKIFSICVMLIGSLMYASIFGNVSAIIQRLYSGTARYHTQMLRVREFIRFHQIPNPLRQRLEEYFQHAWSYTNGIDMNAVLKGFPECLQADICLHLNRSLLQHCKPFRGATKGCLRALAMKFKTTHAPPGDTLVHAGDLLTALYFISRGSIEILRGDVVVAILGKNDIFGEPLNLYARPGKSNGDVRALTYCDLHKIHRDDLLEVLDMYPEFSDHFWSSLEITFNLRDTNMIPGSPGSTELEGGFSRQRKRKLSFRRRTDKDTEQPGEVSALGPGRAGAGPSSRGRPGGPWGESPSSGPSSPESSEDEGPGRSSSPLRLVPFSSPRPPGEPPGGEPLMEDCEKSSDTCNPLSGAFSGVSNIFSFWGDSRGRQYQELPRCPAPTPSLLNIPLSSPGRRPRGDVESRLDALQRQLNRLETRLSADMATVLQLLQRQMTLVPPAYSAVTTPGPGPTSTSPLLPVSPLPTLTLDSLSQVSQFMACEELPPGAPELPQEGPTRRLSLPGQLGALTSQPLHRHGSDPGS

Consider `FC(F)C(F)(F)OCC(Cn1cncn1)c1ccc(Cl)cc1Cl` (stereo not given), for which the AC50 (commonly the concentration giving half of the maximal activity seen) in [1] is 19.9 µM (active); in [2] it was 5.37 µM (active); in assay [3] it was 7.26 µM (active); in assay [5] it was 10.1 µM (active); in the assay on NCBI gene 100848466, 25 µM (active); in [6] it was 5.47 µM (active). In addition, in assay [4], the compound was called inactive.
As for `Cc1nn(-c2cc(NS(C)(=O)=O)c(Cl)cc2Cl)c(=O)n1C(F)F`, the compound was called inactive in assay [7] and in assay [8].
Regarding `CC(COc1ccc(Oc2ccccc2)cc1)Oc1ccccn1` (stereo not given), the result in assay [2], in assay [7] and in assay [8] was inactive. The AC50 in [9] is 6.89 µM (active).
Regarding `Cc1cc(C2CC2)nc(Nc2ccccc2)n1`, the AC50 in assay [2] is 7.55 µM (active). Moreover, the compound was classed as inactive in assay [10], in assay [11] and in assay [12].
As to `CC(C)=CC1C(C(=O)OCN2C(=O)C3=C(CCCC3)C2=O)C1(C)C` (stereo not given), in [2], the outcome was inactive. The values for the AC50 in assay [7] and in assay [8] were 78.6 µM (active) and 77.5 µM (active), respectively.
In the case of `CCCOc1nn(C(=O)NS(=O)(=O)c2ccccc2C(=O)OC)c(=O)n1C`, the result in assay [7] and in assay [8] was inactive.
In the case of `COP(=O)(OC)SCn1c(=O)oc2cc(Cl)cnc21`, the compound was classed as inactive in [13], in [10] and in assay [8]. Moreover, in assay [7], the AC50 was 57.8 µM (active).
In the case of `O=c1ccc(=O)[nH][nH]1`, the call in assay [7] and in [8] was inactive.
Turning to `CC(C1CC1)C(O)(Cn1cncn1)c1ccc(Cl)cc1` (stereo not given), the outcome in the assay with NCBI gene 100848466 was inactive. Also, the AC50 in [6] was 24.9 µM (active).
Take `COP(=O)(OC)OC(Br)C(Cl)(Cl)Br` (stereo not given): the call in [10], in [11] and in [8] was inactive. The AC50 in assay [7] is 32.5 µM (active).
In the case of `Cc1ccn2nc(S(=O)(=O)Nc3c(F)cccc3F)nc2n1`, in assay [9], the outcome was inactive.
Turning to `Nc1c(Cl)cc([N+](=O)[O-])cc1Cl`, the AC50 in [6] was 15.4 µM (active). In addition, the outcome in assay [14], in [10], in assay [11], in [12], in assay [7] and in assay [8] was inactive.
Take `N#CSCSC#N`: the call in assay [14] was inactive. In addition, the AC50 in [7] was 15.5 µM (active); in assay [8], 18.2 µM (active).
Consider `CCCCOC(=O)c1ccccc1C(=O)O`, for which the compound was classed as inactive in assay [14], in assay [9], in assay [7] and in assay [8].
For `C[Si](Cn1cncn1)(c1ccc(F)cc1)c1ccc(F)cc1`, the compound was called inactive in assay [2]. The AC50 in the assay on NCBI gene 100848466 was 25 µM (active); in assay [6], 9.47 µM (active).
As for `CN(C)[C@@H]1C(=O)C(C(N)=O)=C(O)[C@@]2(O)C(=O)C3=C(O)c4c(O)cccc4[C@@](C)(O)[C@H]3[C@H](O)[C@@H]12`, the result in [2] was inactive. Moreover, the AC50 in assay [6] was 11.3 µM (active).
`CC1(C(=O)Nc2ccc(O)c(Cl)c2Cl)CCCCC1`: the AC50 in [2] is 0.47 µM (active). Also, the compound was called inactive in [9].
As for `CNc1cnn(-c2cccc(C(F)(F)F)c2)c(=O)c1Cl`, in assay [2], the AC50 was 4.99 µM (active). Also, the outcome (in the assay with NCBI gene 100848466; in assay [9]) was inactive.
For `CCCCOC(=O)[C@@H](C)Oc1ccc(Oc2ccc(C#N)cc2F)cc1`, the outcome in assay [10], in assay [11] and in [12] was inactive.
As for `C[N+]1(C)CCCCC1`, the compound was classed as inactive in assay [2] and in assay [7].
For `CCOP(=O)(OCC)Oc1cc(C)nc(C(C)C)n1`, the result (in the assay on NCBI gene 100848466; in assay [9]) was inactive.
`CNC(=O)Oc1cccc2c1OC(C)(C)O2`: the compound was called inactive in assay [10] and in assay [11].
As to `CSc1nnc(C(C)(C)C)c(=O)n1N`, the result in assay [3] and in assay [9] was inactive.
For `CCc1cccc(CC)c1N(COC)C(=O)CCl`, the AC50 was 5.18 µM (active) in [2], 34.6 µM (active) in [6] and 32 µM (active) in assay [7]. Besides, the compound was classed as inactive in assay [10] and in [8].
`C#CCC1=C(C)C(OC(=O)C2C(C=C(C)C)C2(C)C)CC1=O` (stereo not given): the AC50 in assay [2] was 20 µM (active). For the same compound, the outcome (in the assay on NCBI gene 100848466; in [6]) was inactive.
`CC(C)[C@H](C(=O)O[C@H](C#N)c1cccc(Oc2ccccc2)c1)c1ccc(Cl)cc1`: the outcome in the assay with NCBI gene 100848466 was inactive.
With `CCOP(=O)(NC(C)C)Oc1ccc(SC)c(C)c1` (stereo not given), in assay [6], the AC50 was 25 µM (active). Also, the compound was called inactive in [7] and in assay [8].
Take `CC1=NNC(=O)N(/N=C/c2cccnc2)C1`: in assay [3], the outcome was inactive.
With `CCOC(=O)COc1cc(-c2nn(C)c(OC(F)F)c2Cl)c(F)cc1Cl`, the result in assay [7] and in assay [8] was inactive.
